Results: PubChem BioAssay (NCATS)
“And” between values parts separate entries of the source, which are not always exact repeats. Equal entries are not always repeated. Records with an inconclusive call do not appear. The source made the active and inactive calls. Unless noted, calls come from the whole dose curve; as a rule, active = well fitted curve in either direction with a large enough effect (not every such curve was filed as active); inconclusive = small, poorly fitted or top-dose-only effect, or another doubt; inactive = flat fitted curve, though single readings scatter.

What was measured:
[1] = AP1 Signaling Pathway (AID 357); conditions: ME-180 AP-1-bla reporter, EGF-induced, beta-lactamase ratio, 5 h;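 note: ME-180 reporter cells stimulated with EGF at its EC50 level; % is set by controls: 0 for no effect and ±100 for the full control effect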
Outline: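 Titration-series screen for positive or negative modulators of EC50 EGF-induced signaling in ME-180 cells carrying an AP-1-driven beta-lactamase reporter. After 5 hours at 37 degrees Celsius, CCF4 460nm/530nm emission ratio gave %Activity; AC50 values derived.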

[2] = target: Cytochrome P450 1A2 (Homo sapiens) (UniProt P05177); experiment: p450-cyp1a2 (AID 410; calls by dose curve; note: potency is the fitted concentration of half-maximal effect;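 for activity change, negative = inhibition: -100% = full effect of reference inhibitor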)
Sequence of Cytochrome P450 1A2 (Homo sapiens) (P05177 whole entry, looked up): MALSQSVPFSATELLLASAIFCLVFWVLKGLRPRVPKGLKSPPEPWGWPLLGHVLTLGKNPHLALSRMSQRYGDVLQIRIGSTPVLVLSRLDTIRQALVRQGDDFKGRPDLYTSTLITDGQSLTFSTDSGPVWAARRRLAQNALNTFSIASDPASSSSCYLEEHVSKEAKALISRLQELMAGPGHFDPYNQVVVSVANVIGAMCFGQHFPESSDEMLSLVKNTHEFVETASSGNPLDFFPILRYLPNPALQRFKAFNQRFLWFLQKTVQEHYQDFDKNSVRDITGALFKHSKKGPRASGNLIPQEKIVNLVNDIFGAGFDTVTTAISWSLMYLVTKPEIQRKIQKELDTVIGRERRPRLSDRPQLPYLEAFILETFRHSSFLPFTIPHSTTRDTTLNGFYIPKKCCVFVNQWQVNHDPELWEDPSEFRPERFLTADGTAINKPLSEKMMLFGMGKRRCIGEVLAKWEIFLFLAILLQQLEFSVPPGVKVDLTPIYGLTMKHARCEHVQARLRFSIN
Outline: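 Human CYP1A2 (20nM) demethylated Luciferin-ME at its Km (100uM) in 100mM KPO4. After 10 min compound preincubation, NADPH regeneration ran the reaction 60 min at room temperature. Luciferin was read by luminescence, normalized to 57 uM furafylline.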

[3] = NFAT Signaling Pathway (AID 444); conditions: Jurkat NFAT-bla M1, carbachol, beta-lactamase ratio, 5 h;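 note: carbachol stimulus at about its EC50 of 1 µM final; % is set by controls: 0 for no effect and ±100 for the full control effect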
Outline: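 Jurkat cells carrying an NFAT-driven β-lactamase reporter and co-transfected muscarinic M1 receptor were treated with compound plus carbachol (1 uM final, an EC50 level) for 5 h at 37 °C. CCF4 loading followed for 1 h at RT; 460/530 nm ratio gave %activity.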

[4] = Stat Signaling Pathway (AID 446); conditions: ME-180 SIE beta-lactamase reporter, IL-6 stimulated, 5 h;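 note: ME-180 cervical cancer cells given 40 pM IL-6 alongside compound; SIE-controlled beta-lactamase reporter measured as 460/530 nm FRET emission ratio; % is set by controls: 0 for no effect and ±100 for the full control effect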
Outline: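 Reporter line: ME-180 cervical carcinoma, SIE-beta-lactamase. Treatment: compound with 40 pM IL-6, 5 hrs, 37 C, in low-serum OPTI-MEM with 10 mM HEPES pH 7.3. Detection: 460/530 nm fluorescence.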

[5] = target: Mitogen-activated protein kinase 10 (Mus musculus) (UniProt Q61831); experiment: JNK3 AlphaScreen Assay (AID 530);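 note: kinase came from lysate of stimulated human HepG2 cells; signal reports phosphorylation of biotinylated GST-cJun 1-79 at Ser73 with 10 µM ATP; % is set by controls: 0 for no effect and ±100 for the full control effect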
Outline: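 JNK3 came from HepG2 lysates pre-activated with IL-1beta and TNF-alpha and phosphorylated biotinylated GST-cJun (1-79) at 10 uM ATP, pH 7.6, room temperature. Compounds were titrated. AlphaScreen signal used anti-phospho-cJun (Ser73) antibody.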

[6] = target: 3',5'-cyclic-AMP phosphodiesterase 4B (Homo sapiens) (UniProt Q07343); experiment: qHTS Assay for Inhibitors of PDE-IV (AID 607; active = well fitted activation curve with a large enough effect in the main read-out, with a control signal flat, not every such curve was filed as active; note: % of control where 0% means no effect)
Sequence of 3',5'-cyclic-AMP phosphodiesterase 4B (Homo sapiens) (Q07343 whole entry, looked up): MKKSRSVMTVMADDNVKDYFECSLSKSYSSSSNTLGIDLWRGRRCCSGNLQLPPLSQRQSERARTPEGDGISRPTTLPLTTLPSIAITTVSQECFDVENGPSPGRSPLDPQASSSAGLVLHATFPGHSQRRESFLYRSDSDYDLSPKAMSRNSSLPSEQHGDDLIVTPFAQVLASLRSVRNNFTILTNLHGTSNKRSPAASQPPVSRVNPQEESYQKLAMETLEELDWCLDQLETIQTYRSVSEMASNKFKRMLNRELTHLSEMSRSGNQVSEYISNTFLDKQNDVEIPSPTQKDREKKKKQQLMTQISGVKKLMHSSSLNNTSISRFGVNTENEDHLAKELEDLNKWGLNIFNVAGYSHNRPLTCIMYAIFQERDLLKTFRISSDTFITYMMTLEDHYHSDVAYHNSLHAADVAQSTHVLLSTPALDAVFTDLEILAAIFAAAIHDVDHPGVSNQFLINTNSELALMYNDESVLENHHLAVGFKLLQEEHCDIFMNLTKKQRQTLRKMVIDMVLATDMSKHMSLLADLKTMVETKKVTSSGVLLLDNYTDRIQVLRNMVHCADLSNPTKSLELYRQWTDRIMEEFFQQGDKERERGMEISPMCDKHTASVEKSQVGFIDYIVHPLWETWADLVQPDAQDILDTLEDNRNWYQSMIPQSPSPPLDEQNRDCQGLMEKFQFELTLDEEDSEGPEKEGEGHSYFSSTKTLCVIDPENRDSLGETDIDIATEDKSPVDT
Outline: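 Cell-based read-out of cAMP via a modified cyclic nucleotide-gated channel and membrane potential dye (535/590 nm) in HEK293 cells expressing PDE4 endogenously. Compounds tested up to 22.9 uM final; 100 uM RO 20-1724 reference.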

[7] = target: Guanine nucleotide-binding protein G(i) subunit alpha-1 (Homo sapiens) (UniProt P63096); experiment: qHTS Assay for Inhibitors of RGS12 GoLoco Motif Activity (Green Fluorophore) (AID 879; active = well fitted curve in the direction sought with a large enough effect; an effect the other way counts as inactive or inconclusive;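 note: 0% = labeled peptide with Gαi1 and full inhibition = labeled peptide alone without protein; negative values mean loss of peptide binding seen as reduced polarization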)
Sequence of Guanine nucleotide-binding protein G(i) subunit alpha-1 (Homo sapiens) (P63096 whole entry, looked up): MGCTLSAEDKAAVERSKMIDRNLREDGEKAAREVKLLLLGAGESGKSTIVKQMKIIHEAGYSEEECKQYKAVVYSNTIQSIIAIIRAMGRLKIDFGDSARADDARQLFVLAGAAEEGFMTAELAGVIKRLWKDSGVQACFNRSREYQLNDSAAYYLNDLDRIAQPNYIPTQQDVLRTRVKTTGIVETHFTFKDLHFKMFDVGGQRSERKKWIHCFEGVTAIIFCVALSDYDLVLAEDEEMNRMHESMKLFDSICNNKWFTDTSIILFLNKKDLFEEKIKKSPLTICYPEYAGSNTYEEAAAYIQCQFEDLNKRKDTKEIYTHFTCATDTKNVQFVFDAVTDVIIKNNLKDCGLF
Outline: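 Fluorescence polarization assay: 50 nM Gαi1 with 10 nM FITC-labeled RGS12 GoLoco peptide in 10 mM Tris pH 7.5, 150 mM NaCl, 0.1 mM GDP, 0.05% NP40, 10 min at room temperature with compound.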

[8] = target: Pyruvate kinase (Leishmania mexicana) (UniProt Q27686); experiment: qHTS Validation Assay for Inhibitors of Leishmania Mexicana Pyruvate Kinase (AID 945; active = well fitted curve in the direction sought with a large enough effect; an effect the other way counts as inactive or inconclusive;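 note: 0% = DMSO only neutral control wells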)
Sequence of Pyruvate kinase (Leishmania mexicana) (Q27686 2-499 E452W): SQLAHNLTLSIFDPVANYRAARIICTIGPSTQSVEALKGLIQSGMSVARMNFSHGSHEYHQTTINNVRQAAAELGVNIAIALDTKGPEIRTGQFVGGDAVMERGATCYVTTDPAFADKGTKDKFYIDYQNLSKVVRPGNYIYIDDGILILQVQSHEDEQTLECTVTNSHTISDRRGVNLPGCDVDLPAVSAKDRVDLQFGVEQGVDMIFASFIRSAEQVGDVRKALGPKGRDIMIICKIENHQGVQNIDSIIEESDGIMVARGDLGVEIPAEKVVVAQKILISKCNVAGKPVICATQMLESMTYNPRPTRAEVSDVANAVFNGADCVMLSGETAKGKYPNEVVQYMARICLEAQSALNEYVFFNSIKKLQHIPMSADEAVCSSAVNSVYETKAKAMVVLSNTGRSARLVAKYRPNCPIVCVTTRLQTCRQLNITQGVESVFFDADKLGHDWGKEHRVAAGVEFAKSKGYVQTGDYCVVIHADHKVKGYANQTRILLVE
Outline: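 The enzyme is a highly purified E451W mutant of LmPYK used at 0.2 nM. It converts 0.5 mM PEP and 0.1 mM ADP over 1 h at room temperature; product ATP is quantified by luciferase luminescence relative to DMSO controls.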

[9] = target: Pyruvate kinase PKM (Homo sapiens) (UniProt P14618); experiment: qHTS Assay for Activators of Human Muscle Pyruvate Kinase (AID 954; active = well fitted curve in the direction sought with a large enough effect, not every such curve was filed as active;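 note: 0% = uninhibited enzyme and -100% = no enzyme or full thiadiazolimine inhibition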)
Sequence of Pyruvate kinase PKM (Homo sapiens) (P14618 whole entry, looked up): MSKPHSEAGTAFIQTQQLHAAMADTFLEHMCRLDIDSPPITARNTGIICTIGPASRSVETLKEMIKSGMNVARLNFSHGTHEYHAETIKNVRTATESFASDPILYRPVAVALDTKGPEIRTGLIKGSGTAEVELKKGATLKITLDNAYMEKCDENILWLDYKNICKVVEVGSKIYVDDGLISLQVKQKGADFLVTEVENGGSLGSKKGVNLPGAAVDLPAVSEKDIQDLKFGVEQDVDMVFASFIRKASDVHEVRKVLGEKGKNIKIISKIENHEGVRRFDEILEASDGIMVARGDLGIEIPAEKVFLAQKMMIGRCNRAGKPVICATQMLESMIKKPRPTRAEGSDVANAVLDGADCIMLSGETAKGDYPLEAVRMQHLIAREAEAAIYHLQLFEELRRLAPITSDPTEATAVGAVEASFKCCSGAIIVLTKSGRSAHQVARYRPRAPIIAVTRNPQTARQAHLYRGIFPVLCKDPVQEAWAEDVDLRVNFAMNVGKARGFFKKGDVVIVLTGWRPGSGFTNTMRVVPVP
Outline: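 Human PKM2 activity is measured as ATP generation, detected by luciferase-coupled luminescence. The enzyme (0.1 nM) acts on 0.5 mM PEP and 0.1 mM ADP for 1 h at ambient temperature; data are normalized to uninhibited and full-inhibition wells.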

[10] = qHTS Assay for Lipid Storage Modulators (AID 1519; calls by dose curve); conditions: Drosophila S3 cells, BODIPY lipid droplet/cell ratio, laser cytometry, cells loaded with oleic acid
Outline: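 Cells seeded at 5,000 per well were treated with compounds over a concentration series and loaded with oleic acid (400 uM, as added). Lipid droplet fluorescence (488 nm excitation, 500-530 nm channel) was read by laser-scanning cytometry and normalized to 20 uM Triacsin C.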

[11] = target: ATP-dependent 6-phosphofructokinase (Trypanosoma brucei brucei) (UniProt O15648); experiment: qHTS Assay to Find Inhibitors of T. brucei phosphofructokinase: hit validation (AID 492961; active = well fitted curve in the direction sought with a large enough effect; an effect the other way counts as inactive or inconclusive)
Sequence of ATP-dependent 6-phosphofructokinase (Trypanosoma brucei brucei) (O15648 whole entry, looked up): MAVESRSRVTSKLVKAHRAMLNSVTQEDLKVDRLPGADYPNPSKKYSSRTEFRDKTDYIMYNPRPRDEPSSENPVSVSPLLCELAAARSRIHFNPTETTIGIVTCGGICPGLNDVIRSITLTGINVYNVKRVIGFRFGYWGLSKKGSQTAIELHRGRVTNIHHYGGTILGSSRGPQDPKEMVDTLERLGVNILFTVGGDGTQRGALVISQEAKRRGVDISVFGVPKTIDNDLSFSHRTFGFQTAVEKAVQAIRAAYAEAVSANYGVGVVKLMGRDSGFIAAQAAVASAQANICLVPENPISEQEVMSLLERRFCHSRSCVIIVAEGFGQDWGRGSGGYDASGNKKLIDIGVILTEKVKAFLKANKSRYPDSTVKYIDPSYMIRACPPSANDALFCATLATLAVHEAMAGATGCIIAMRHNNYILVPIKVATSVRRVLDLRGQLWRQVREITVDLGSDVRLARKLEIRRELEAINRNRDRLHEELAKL
Outline: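 Reaction: 0.1 M triethanolamine pH 8.0, 5 mM MgCl2, F6P 0.5 mM, ATP 0.1 mM, PFK 1.25 nM, 45 min RT. Read-out: ADP-Glo luminescence. Analysis: concentration-response fits, classed by r2 and efficacy.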

[12] = target: Ubiquitin carboxyl-terminal hydrolase 1 (Homo sapiens) (UniProt O94782); experiment: Inhibitors of USP1/UAF1: Pilot qHTS (AID 504865; active = well fitted curve in the direction sought with a large enough effect; an effect the other way counts as inactive or inconclusive;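 note: rhodamine fluorescence freed from ubiquitin-rhodamine substrate followed over time; top concentration of the series differs between compounds; % is set by controls: 0 for no effect and ±100 for the full control effect; nearly all actives have a fitted effect of over 35% in size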)
Sequence of Ubiquitin carboxyl-terminal hydrolase 1 (Homo sapiens) (O94782 whole entry, looked up): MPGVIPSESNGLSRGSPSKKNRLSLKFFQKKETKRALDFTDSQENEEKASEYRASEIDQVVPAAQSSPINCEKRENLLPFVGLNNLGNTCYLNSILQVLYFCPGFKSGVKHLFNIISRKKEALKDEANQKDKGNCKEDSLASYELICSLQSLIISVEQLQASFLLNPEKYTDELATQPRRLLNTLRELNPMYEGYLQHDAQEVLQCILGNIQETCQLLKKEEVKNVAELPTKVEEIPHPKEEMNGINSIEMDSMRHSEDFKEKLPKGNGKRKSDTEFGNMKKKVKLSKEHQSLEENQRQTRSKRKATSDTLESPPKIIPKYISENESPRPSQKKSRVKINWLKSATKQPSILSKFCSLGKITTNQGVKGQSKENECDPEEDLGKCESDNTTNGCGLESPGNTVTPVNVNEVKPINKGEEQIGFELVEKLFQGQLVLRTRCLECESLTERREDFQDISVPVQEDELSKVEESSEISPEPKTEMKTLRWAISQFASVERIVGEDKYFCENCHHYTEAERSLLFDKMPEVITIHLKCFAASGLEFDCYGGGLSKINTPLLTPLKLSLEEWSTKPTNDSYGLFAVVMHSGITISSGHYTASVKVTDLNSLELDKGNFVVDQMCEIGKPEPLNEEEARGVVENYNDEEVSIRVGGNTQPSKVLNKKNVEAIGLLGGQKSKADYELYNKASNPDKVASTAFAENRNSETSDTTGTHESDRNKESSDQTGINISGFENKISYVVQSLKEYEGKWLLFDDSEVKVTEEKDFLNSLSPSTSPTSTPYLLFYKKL
Outline: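 Kinetic fluorescence assay: 1nM USP1/UAF1, 15 min compound preincubation, then 150nM Ub-Rho; 480/540 nm.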

[13] = qHTS profiling for inhibitors of Plasmodium falciparum proliferation (AID 504749; active = well fitted curve in the direction sought with a large enough effect; an effect the other way counts as inactive or inconclusive;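 note: 0% = DMSO vehicle and full inhibition = artemisinin control; nearly all actives have a fitted effect of over 60% in size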); conditions: P. falciparum in erythrocytes, SYBR Green DNA, 72 h
Outline: (§1)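 P. falciparum-infected erythrocytes (0.3% parasitemia, 2.5% hematocrit final) were exposed to compounds for 72 h at 37 C in 5% CO2, then lysed with SYBR Green buffer overnight at room temperature; parasite DNA fluorescence was normalized to artemisinin and DMSO controls.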

AS120 = experiment: as above; conditions: P. falciparum in erythrocytes, SYBR Green DNA, 72 h; series mostly up to 28.7 µM
Outline: as §1

CP238 = experiment: as above; conditions: P. falciparum in erythrocytes, SYBR Green DNA, 72 h; series mostly up to 12.8 µM
Outline: as §1

CP265 = experiment: as above; conditions: P. falciparum in erythrocytes, SYBR Green DNA, 72 h; series mostly up to 12.8 µM
Outline: as §1

FAB9 = experiment: as above; conditions: P. falciparum in erythrocytes, SYBR Green DNA, 72 h; series mostly up to 12.8 µM
Outline: as §1

[14] = target: Glucocorticoid receptor (Homo sapiens) (UniProt P04150); experiment: GR-EFC Redistribution (AID 451; calls by dose curve; note: potency is the fitted concentration of half-maximal effect); conditions: CHO-K1 GR-EFC translocation, beta-gal luminescence, 2 h
Sequence of Glucocorticoid receptor (Homo sapiens) (P04150 whole entry, looked up, the tested form may be a part): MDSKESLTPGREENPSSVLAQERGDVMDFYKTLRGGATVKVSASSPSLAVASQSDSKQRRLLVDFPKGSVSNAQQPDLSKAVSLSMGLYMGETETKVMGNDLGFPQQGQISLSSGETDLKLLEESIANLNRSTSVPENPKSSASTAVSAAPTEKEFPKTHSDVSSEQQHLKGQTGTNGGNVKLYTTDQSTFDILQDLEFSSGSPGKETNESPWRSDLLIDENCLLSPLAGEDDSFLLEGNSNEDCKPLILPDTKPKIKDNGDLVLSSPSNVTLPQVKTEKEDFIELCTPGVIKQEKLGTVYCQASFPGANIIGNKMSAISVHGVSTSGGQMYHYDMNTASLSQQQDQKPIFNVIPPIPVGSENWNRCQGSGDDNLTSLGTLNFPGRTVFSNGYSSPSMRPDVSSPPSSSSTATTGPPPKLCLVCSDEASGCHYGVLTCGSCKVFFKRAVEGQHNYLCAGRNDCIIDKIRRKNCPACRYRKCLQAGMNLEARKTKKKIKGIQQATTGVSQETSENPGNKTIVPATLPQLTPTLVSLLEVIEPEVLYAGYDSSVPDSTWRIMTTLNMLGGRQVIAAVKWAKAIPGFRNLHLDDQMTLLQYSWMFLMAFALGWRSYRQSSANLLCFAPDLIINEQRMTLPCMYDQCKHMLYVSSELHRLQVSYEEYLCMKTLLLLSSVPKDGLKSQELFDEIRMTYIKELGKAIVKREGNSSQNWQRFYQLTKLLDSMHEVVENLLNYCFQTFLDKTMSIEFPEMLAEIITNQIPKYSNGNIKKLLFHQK
Outline: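 CHO-K1 cells stably expressing nuclear-localized β-gal enzyme acceptor and GR fused C-terminally to the enzyme donor fragment; ligand-driven nuclear translocation restores β-gal by complementation. Compounds titrated up to 46 uM final, 2 h at 37 °C; luminescence read.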

[15] = target: Glucocorticoid receptor (Homo sapiens) (UniProt P04150); experiment: GR-GFP Redistribution (AID 450;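 active = compounds whose dose series gives a full or clear partial fitted curve of increased nuclear translocation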; note: potency is the fitted concentration of half-maximal effect); conditions: U2OS GR-GFP nuclear translocation, laser cytometry, 2 h
[16] = target: Luciferin 4-monooxygenase (Photinus pyralis) (UniProt P08659); experiment: Biochemical firefly luciferase enzyme assay for NPC (AID 624030; active = well fitted curve in the direction sought with a large enough effect; an effect the other way counts as inactive or inconclusive;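 note: purified P. pyralis luciferase at 10 nM with luciferin and ATP substrate; 0% = DMSO and -100% = full luciferase inhibition by PTC124 control; nearly all actives have a fitted effect of over 70% in size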)
Outline: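 Counter-screen for direct inhibition of the luciferase enzyme by approved-drug library compounds, run at 10 nM enzyme in 50 mM Tris acetate (final). Luminescence was read within 5 min of enzyme-buffer addition and normalized to PTC124 versus DMSO (0%).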

[17] = measured here: cell count channel max response
[18] = measured here: lipid channel max response
[19] = at 7.69 µM (top of the series) unless noted

O=C(c1ccccc1)c1ccc2n1CC[C@H]2C(=O)O
active: Potency [2] 15.8 µM
-5.21%: max response [10, 17]
-1.68%: max response [10, 18]
inactive: activity change, negative = inhibition ([1]; at 17.2 µM (top of the series)) -5.93% | activity change, negative = inhibition ([1]; at 38 µM (top of the series)) -1.3% | activity change, negative = inhibition ([3]; at 17.2 µM (top of the series)) -13.5% | activity change, negative = inhibition ([3]; at 38 µM (top of the series)) -0.138% | activity, negative = inhibition ([4]; at 17.2 µM (top of the series)) 0.0746% | activity, negative = inhibition ([4]; at 38 µM (top of the series)) 5.51% | Potency [5] | Potency [6] | Potency [7] | outcome [8] | outcome [9] | activity change, negative = inhibition ([10]; at 25.7 µM (top of the series)) 1.19% | outcome [11] | Potency [12] | activity, negative = inhibition ([13]; at 12.8 µM (top of the series), parasite line A) 1.36% | activity, negative = inhibition ([13]; at 12.8 µM (top of the series), parasite line B) 2.01% | Potency (AS120) | Potency (CP238) | Potency (CP265) | Potency (FAB9)

COc1ccccc1CN1CC[C@@]2(CCCN(C(=O)c3ccco3)C2)C1
inactive: activity change, negative = inhibition [3, 19] -21.8% | activity, negative = inhibition [4, 19] -8.66% | Potency [14] > 46 µM | Potency [5] | activity change, negative = inhibition ([10]; at 57.5 µM (top of the series)) 1.52%
4.46%: max response [10, 17]
8.6%: max response [10, 18]

C[C@@]12CCC(=O)C=C1CC[C@H]1[C@H]3CC[C@](O)(C(=O)CO)[C@]3(C)CC(=O)[C@@H]12
inactive: activity change, negative = inhibition ([1]; at 17.2 µM (top of the series)) 11.7% | activity change, negative = inhibition ([1]; at 38 µM (top of the series)) -1.21% | Potency [2] | activity change, negative = inhibition ([3]; at 17.2 µM (top of the series)) -13.1% | activity change, negative = inhibition ([3]; at 38 µM (top of the series)) -9.72% | activity, negative = inhibition ([4]; at 17.2 µM (top of the series)) 8.63% | activity, negative = inhibition ([4]; at 38 µM (top of the series)) -7% | Potency [14] > 46 µM and > 20.6 µM | Potency [6] | activity change, negative = inhibition ([10]; at 25.7 µM (top of the series)) -1.59% | Potency [12]
-0.115%: max response [10, 17]
-3.69%: max response [10, 18]

C[C@@]12CCC(=O)C=C1CC[C@@H]1[C@@H]2[C@H](O)C[C@]2(C)[C@@H]1CC[C@]2(O)C(=O)CO
-11.2%: max response [10, 17]
inactive: activity change, negative = inhibition ([1]; at 17.2 µM (top of the series)) 1.82% | activity change, negative = inhibition ([1]; at 38 µM (top of the series)) 1.86% | Potency [2] | activity change, negative = inhibition ([3]; at 17.2 µM (top of the series)) -9.51% | activity change, negative = inhibition ([3]; at 38 µM (top of the series)) -0.823% | activity, negative = inhibition ([4]; at 17.2 µM (top of the series)) -0.993% | activity, negative = inhibition ([4]; at 38 µM (top of the series)) -22.1% | Potency [5] | Potency [6] | activity change, negative = inhibition ([10]; at 25.7 µM (top of the series)) -5.23% | Potency [12]
-16.6%: max response [10, 18]

CCCN[C@@H](C)C(=O)Nc1ccccc1C
11.7%: max response [10, 17]
inactive: activity change, negative = inhibition ([1]; at 17.2 µM (top of the series)) -5.22% | activity change, negative = inhibition ([1]; at 38 µM (top of the series)) 7.83% | Potency [2] | activity change, negative = inhibition ([3]; at 17.2 µM (top of the series)) -7.99% | activity change, negative = inhibition ([3]; at 38 µM (top of the series)) 0.91% | activity, negative = inhibition ([4]; at 17.2 µM (top of the series)) -2.53% | activity, negative = inhibition ([4]; at 38 µM (top of the series)) -11.1% | Potency [15] > 46 µM and > 20.6 µM | Potency [14] > 46 µM and > 20.6 µM | Potency [5] | Potency [6] | Potency [7] | outcome [8] | outcome [9] | activity change, negative = inhibition ([10]; at 25.7 µM (top of the series)) -0.0308% | outcome [11] | Potency [12] | outcome [16] | activity, negative = inhibition ([13]; at 28.7 µM (top of the series), parasite line A) 7.59% | activity, negative = inhibition ([13]; at 28.7 µM (top of the series), parasite line B) 9.71% | Potency (AS120) | Potency (CP238) | Potency (CP265) | Potency (FAB9)
11.2%: max response [10, 18]
